Among the data in PubChem BioAssay (NCI) are growth values, retold here.

Holding throughout (assay): NCI-60 one-dose screen, 48 h (100 = growth as untreated, 0 = no growth, -100 = all killed)
What all share (conditions): 10 µM unless noted

Assay [1] relates to NCI-H23 lung.
Assay [2] relates to NCI-H226 lung.
Assay [3] relates to NCI-H322M lung.
Assay [4] concerns HOP-62 NSCLC.
Assay [5] deals with NCI-H460 lung.
Assay [6] deals with A549/ATCC NSCLC.
In assay [7] the test system is 786-0 renal.
Assay [8] concerns COLO 205 colon.
Assay [9] concerns DU-145 prostate.
Assay [10] deals with K-562 leukemia.
Assay [11] has as its system MALME-3M melanoma.
Assay [12] has as its system MDA-MB-231 breast.
The subject of assay [13] is RXF 393 renal.
The subject of assay [14] is SF-268 CNS.
For assay [15], the system named is SF-295 CNS.
The test system of assay [16] is SF-539 CNS.
In assay [17] the test system is UACC-257 melanoma.
Assay [18] deals with M14 melanoma.

Molecules are shown by their SMILES. The panel holds about 83,000 compounds, 20% with a hit somewhere; the sample as a whole holds those more often.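 Cell lines were cultured in 96-well plates, exposed to a single compound concentration, and assessed for percent growth 48 hours later.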 Values without a mark were called inactive. The source made the active and inactive calls. The calls were made as follows: active = growth percent below 10; inactive = the rest.

In the case of `O=Nc1ccc(O)c2ccccc12`, the growth was -9.22% (active) in assay [1]; 101% in assay [2]; 106% in assay [3]; 38.4% in [4]; 96.7% in [5]; 41.6% in assay [6]. The growth in [7] was 77.7%; in assay [8], 21.9%; in assay [9], 56.7%; in assay [10], 12.1%; in [11], -58.5% (active); in [12], 52.5%. Besides, the growth in assay [13] is 10.9%; in assay [14] it was 10.5%; in assay [15], 62.9%; in assay [16], 0.651% (active); in assay [17] it was -68.5% (active); in assay [18], -10.8% (active).

In the case of `COc1cc([C@@H]2c3cc4c(cc3[C@H](O)[C@H]3COC[C@@H]23)OCO4)cc(OC)c1OC`, the growth is 91.8% in [1]; 88.8% in assay [2]; 104% in [3]; 65.4% in assay [4]; 94.4% in assay [5]; 98.8% in assay [6]. For the same compound, the growth was 78.5% in assay [7]; 96.7% in assay [8]; 96.7% in assay [9]; 39.1% in [10]; 43.3% in assay [11]; 73.8% in assay [12]. The growth in assay [13] was 83.1%; in assay [14] it was 80.9%; in [15], 56.3%; in assay [16], 75%; in [17], 75.8%; in assay [18], 42.4%.

As to `O=C(OCC1CC2(Cl)C(Cl)=C(Cl)C1(Cl)C2(Cl)Cl)C1C(C(=O)OCC2CC3(Cl)C(Cl)=C(Cl)C2(Cl)C3(Cl)Cl)C2(Cl)C(Cl)=C(Cl)C1(Cl)C2(Cl)Cl` (configuration not stated), the growth in [1] was 105%; in assay [2], 99.2%; in assay [3], 98.4%; in assay [4] it was 108%; in [5], 114%; in assay [6], 103%. The growth in assay [7] was 94%; in [8], 99.7%; in assay [9] it was 97.4%; in [10] it was 94.7%; in [11], 98.6%; in assay [12], 109%. Moreover, the growth was 104% in assay [13]; 100% in assay [14]; 94.8% in [15]; 97.9% in assay [16]; 113% in [17]; 98.5% in assay [18].

As to `COc1ccc(C2CC(=O)c3c(O)cc(OC4OC(COC5OC(C)C(O)C(O)C5O)C(O)C(O)C4O)cc3O2)cc1O` (configuration not stated), the growth in assay [1] is 105%; in assay [2] it was 105%; in assay [3], 81.7%; in [4], 10.3%; in assay [5] it was 110%; in assay [6] it was 98.3%. Besides, the growth is 100% in [7]; 112% in [8]; 136% in assay [9]; 167% in assay [10]; 96.1% in [11]; 111% in [12]. The growth in [13] is 111%; in assay [14], 112%; in assay [15] it was 87.8%; in [16], 98.7%; in assay [17], 95.5%; in [18] it was 98.7%.

Turning to `Nc1nc(-c2cccc(Br)c2)cc(-c2cc3ccccc3oc2=O)n1`, the growth is 96.1% in [1]; 91.5% in assay [2]; 115% in assay [3]; 90.9% in assay [4]; 103% in assay [5]; 97.2% in assay [6]. Also, the growth was 105% in [7]; 113% in [8]; 111% in assay [9]; 104% in assay [10]; 123% in [11]; 104% in [12]. The growth in [13] is 110%; in assay [14], 100%; in assay [15] it was 131%; in assay [16], 110%; in [17], 106%; in assay [18], 103%.

`CC(=O)Nc1nc(C)c(C(=O)N/N=C/N2CCCCC2)s1`: the growth was 108% in [1]; 103% in assay [2]; 123% in assay [3]; -100% (active) in assay [4]; 110% in [5]; 104% in assay [6]. In addition, the growth in assay [7] is 114%; in assay [8] it was 114%; in assay [9], 137%; in [10], 137%; in assay [11] it was 119%; in assay [12], 111%. For the same compound, the growth was 112% in assay [13]; 111% in assay [14]; 127% in [15]; 99.3% in [16]; 120% in [17]; 111% in assay [18].

On to `O=C(Nc1ccc(-n2cc(-c3ccncc3)c(-c3ccc(Cl)c(O)c3)n2)cc1)c1ccc(Cl)c(C(F)(F)F)c1`, for which the growth in assay [1] was -54.4% (active); in [2] it was 89%; in assay [3] it was 37.2%; in assay [4], -66.1% (active); in assay [5] it was -74.4% (active); in assay [6] it was -30.3% (active). Moreover, the growth in assay [7] was -94.1% (active); in assay [8] it was -1.56% (active); in assay [9] it was 26.4%; in assay [10] it was 2.13% (active); in assay [11] it was -26.6% (active); in assay [12], -33.5% (active). In addition, the growth in assay [13] is -66.3% (active); in assay [14] it was 28.6%; in assay [15] it was -63.4% (active); in assay [16], -32.4% (active); in assay [17] it was 31.4%; in assay [18], -79.4% (active).

`COc1cc(-c2nn(-c3ccc(NC(=O)Nc4ccc(Cl)c(C(F)(F)F)c4)cc3)cc2-c2ccncc2)ccc1Cl`: the growth is 2.97% (active) in [1]; 17.9% in [2]; 39% in assay [3]; 8.98% (active) in assay [4]; -51.7% (active) in assay [5]; 11.9% in assay [6]. The growth is -52.3% (active) in [7]; -94% (active) in [8]; 34% in assay [9]; 13.2% in assay [10]; 12.1% in assay [11]; 7.76% (active) in assay [12]. Also, the growth in assay [13] was -30.2% (active); in assay [14] it was 21.7%; in assay [15], -7.8% (active); in assay [16], 14.7%; in assay [17] it was -3.17% (active); in [18] it was 1.7% (active).

In the case of `CCCCCCCCCCCC(=O)OC(C)C(=O)Nc1ccccc1` (configuration not stated), the growth in assay [1] was 98.9%; in [2], 103%; in assay [3], 95.3%; in [4] it was 97.4%; in [5], 104%; in assay [6] it was 104%. In addition, the growth in assay [7] was 94.7%; in assay [8] it was 102%; in assay [9], 106%; in assay [10], 97.7%; in [11] it was 96.3%; in assay [12], 109%. In addition, the growth in [13] was 117%; in assay [14], 102%; in [15], 85.7%; in assay [16], 98.9%; in assay [17], 99.7%; in assay [18], 96.9%.
